RE007 growth inh: less growth of the S. pombe RE007 Vpr strain. S. pombe RE007 Vpr strain, BacTiter-Glo ATP luminescence, 24 h. Potency, µM (top dose mostly 92.2 µM), for inactives: top-dose activity change, negative = less growth, actives largely listed as inhibitors. 360,000 compounds, 0.21% hits. AID 651644; active = well fitted falling curve with a large enough effect; inconclusive = small, poorly fitted or top-dose-only effect; inactive = no such curve, though single readings can be large or run the other way; note: nearly all actives have a fitted effect of over 50% in size
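Fission yeast RE007 carrying one integrated HIV-1 vpr copy, seeded at OD 0.01 in PMG+AL medium with 23 nL pinned compound. Grown 24 h at 30 degrees; viability read by BacTiter-Glo luminescence after 5 min.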
TbPYK inhibitor: blocks Trypanosoma brucei pyruvate kinase | AID 624173 | TbPYK enzyme, Kinase-Glo Plus ATP luminescence, 45 min | 410,000 compounds, 0.12% hits | Potency, µM (titrated, usually from 76.8 µM), without a hit: at the highest dose activity, negative = inhibition, actives largely listed as inhibitors; note: nearly all actives have a fitted effect of over 50% in size
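Glycolytic pyruvate kinase of T. brucei was incubated with substrate, test compound and 130 uM ADP for 45 minutes at room temperature. Luminescent Kinase-Glo Plus signal was measured after 10 minutes.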
Sm TGR block: blocks Schistosoma mansoni thioredoxin glutathione reductase; purified TGR, DTNB reduction, TNB absorbance 405 nm; 360,000 compounds, 3% hits; Potency, µM (top dose mostly 114 µM), inactives show at the top dose activity change, negative = inhibition, most hits filed as inhibitors; note: nearly all actives have a fitted effect of over 60% in size
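TGR 20 nM + NADPH 100 uM (dispensed conc.), cpd preinc 15 min RT; start with NADPH (500 uM addition) then DTNB (15 mM addition). Kinetic TNB absorbance, 405 nm filter. Four-parameter Hill fit across titration.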
FMDV inh: antivirals against foot and mouth disease virus; FMDV antiviral cell-based qHTS; Potency, µM (top dose mostly 57.9 µM), for the others: at the highest dose activity change, negative = inhibition, usual class: inhibitors; 410,000 compounds, 1.2% hits; AID 1159524; calls by dose curve; tested in HEK293T cells; note: read-out not given here; nearly all actives have a fitted effect of over 45% in size
Numbers without * were called inactive; ? = inconclusive; / = no result given; [ ] = another dose, or the depositor's remark. Most compounds without a hit are left out; they make up all but 3.7% or so of the library. Unless noted, calls come from the whole dose curve; as a rule, active = well fitted curve in the direction sought with a large enough effect; inconclusive = small, poorly fitted or top-dose-only effect, or another doubt; inactive = no such curve, though single readings can be large; an effect the other way counts as inactive or inconclusive. % is set by controls: 0 for no effect and ±100 for the full control effect; potency is the fitted concentration of half-maximal effect.

SMILES	RE007 growth inh	TbPYK inhibitor	Sm TGR block	FMDV inh
O=C1CC(=O)N(Cc2ccco2)C(=S)N1	11%	8%	1.8µM*	-18%
CCOC(=O)[C@H]1[C@H]2COc3ccc(OC)cc3[C@@H]2N2C(=O)CN(Cc3ccc(OC)cc3)C(=O)[C@@]12C	0%	0%	50µM*	-13%
CCOc1ccc(S(=O)(=O)N2CCC(C(=O)Nc3ccccc3N3CCCC3)CC2)cc1	11%	6%	/	-19%
COc1ccc(/C=N/NC(=O)c2ccc(CN3c4cccc5cccc(c45)S3(=O)=O)cc2)cc1	7%	-1%	2%	1%
c1ccc2sc(C3CCN(Cc4nnnn4Cc4ccc5c(c4)OCO5)CC3)nc2c1	-6%	-6%	-33%	20µM*
COc1ccc2oc(-c3ccco3)cc(=O)c2c1	-23%	-12%	-13%	16%
COc1ccc(OC)c(CNC(=O)C2COc3ccccc3C2)c1 (stereo not drawn)	/	0%	1%	20%
CCCCNC(=O)c1cccc(-n2cnc3cccnc32)c1C	/	4%[15.4 µM]	0%	0%
Cc1ccc(COC(=O)c2ccc(-c3nnn(Cc4ccc(C)cc4)n3)cc2)cc1	/	3%	15%	-21%
C/C(=N/NS(=O)(=O)c1cccc([N+](=O)[O-])c1)c1c[nH]c2ccccc12	-8%	-11%	45µM*	7%
CCOc1ccc(CCNC(=O)c2ccc(-n3c(C)cc4c3CCCC4)cc2)cc1OCC	/	0%	-24%	-20%
COc1ccc(C)cc1NC(=O)COC(=O)c1ccc([N+](=O)[O-])o1	8%	0%	0%	-10%
CCN1CCN(C(c2cccc(F)c2)c2c(O)cc(C)n(Cc3ccco3)c2=O)CC1 (stereo not drawn)	/	5%	5µM*	-23%
COc1ccc(NCc2cccn2-c2nnc(N3CCC(C)CC3)s2)c(OC)c1	/	-5%	-13%	2µM*
OCc1nc2ccccc2n1CC(O)Cn1ccc2ccccc21 (stereo not drawn)	-3%	-11%	-16%	28µM*
c1cncc(-c2nc(NCC3COc4ccccc4O3)c3ccccc3n2)c1 (stereo not drawn)	-1%	-5%	-14%	22µM*
COc1ccc(/C=C/C(=O)NC(=S)Nc2ccc(S(=O)(=O)Nc3ccc(OC)nn3)cc2)cc1	-11%	-7%	-35%	39%
COc1ccc(-c2ncnc(C(F)(F)F)c2-c2csc(C)n2)c(O)c1	2%	-9%	-5%	-23%
C1=C(c2ccccc2)CCN(c2ncnc3nc[nH]c23)C1	2%	-5%	50µM*	-10%
O=C(c1ccccc1)C(CCC(CN1CCOCC1)C(=O)c1ccccc1)CN1CCOCC1 (stereo not drawn)	5%	-6%	8.9µM*	25µM*
COc1cc(=O)n2c(c1C(=O)NCc1ccco1)CCN(C(=O)c1c(F)ccc(F)c1F)CC2	/	/	/	13%
Clc1ccc(-n2ncc3c(NCc4ccco4)ncnc32)cc1	8%[3.69 µM]	/	0%	32%
CN(Cc1ccco1)c1nc(-c2cccnc2)nc2ccccc12	/	/	/	-7%
COc1cccc2nc3cc(C)c(C)cc3nc12	2.8µM*	?	-30%	-23%
CCN(CC)S(=O)(=O)c1ccc(-c2ccc(S(=O)(=O)N(CC)CC)cc2)cc1	1%	6%	-11%	?
SMILES	RE007 growth inh	TbPYK inhibitor	Sm TGR block	FMDV inh
CS(=O)(=O)Nc1cccc(-c2cncnc2NCc2cccnc2)c1	/	/	/	-17%
Cc1c(NC(=O)c2ccco2)cccc1-c1nc2cccnc2s1	-6%	-1%	20µM*	-21%
CN(C)c1ccc(/C=N/NC(=O)C2COc3ccccc3O2)o1 (stereo not drawn)	2%	28µM*	16µM*	16%
COc1cc(-c2nc(-c3ccc4c(c3)-c3ccccc3S4(=O)=O)c(-c3ccccc3)[nH]2)cc(OC)c1OC	8%	-7%	56µM*	0%
Cc1ccc(-c2ccc(CCC(=O)O)n2-c2ccc(C)c(Cl)c2)cc1	/	-11%	18µM*	7%
COc1ccccc1NC1=C(Cl)C(=O)N(c2ccccc2)C1=O	/	-1%	-6%	-13%
CCOc1ccc2nc(NC(=O)c3nc(SCc4ccc(C)cc4)ncc3Cl)sc2c1	/	-2%	7%	?
O=C1c2ccccc2CC1Sc1nnc(-c2ccccn2)o1 (stereo not drawn)	10%	-22%	45µM*	66%
CN1C(=O)NC(c2ccccc2)C2=C1CN(Cc1ccco1)C2=O (stereo not drawn)	5%	-3%	35µM*	-10%
Cc1cccc(CNC(=O)C2CCN(c3nnc(-n4c(C)ccc4C)s3)CC2)c1	/	-7%	-34%	-22%
O=C(Oc1oc(-c2ccco2)nc1C=Nc1ccccc1)c1ccoc1	-18%	-27%	1.4µM*	/
Nc1nc(-c2cccc(Br)c2)cs1	14µM*	0%	2%	41%
CCOc1ccccc1CNC(=O)CN1C(=O)CCn2nc(-c3cn(C)c4ccccc34)cc21	/	-6%	1%	-7%
COc1cccc(-c2cc3nc(-c4ccccc4)cc(N4CCN(C(=O)c5ccoc5)CC4)n3n2)c1	2%	-2%	/	32µM*
CCOc1ccc(N2C(=O)CC(NCCc3ccc(S(N)(=O)=O)cc3)C2=O)cc1 (stereo not drawn)	-21%	0%	-10%	-7%
COc1ccc(CCNc2oc(COc3ccc(Br)cc3)nc2C#N)cc1OC	-2%	-5%	6%	32µM*
O=C(Nc1nc2n(n1)C(c1ccccc1)C=C(c1ccccc1)N2)c1ccccc1 (stereo not drawn)	/	-6%	6.3µM*	-23%
COc1ccc(Nc2nc(N3CCCCC3)c3ccccc3n2)cc1	-8%	3%	4%	25µM*
O=C1C(Cl)=C(Nc2ccc3cn[nH]c3c2)C(=O)c2ccccc21	32µM*	-23%	0.32µM*	20µM*
Cc1ccsc1CN1CCc2nnc(CCNC(=O)c3ccc(F)cc3)n2CC1	/	/	/	-4%
CCOc1c(CNCCSc2nnnn2C)cccc1OC	/	0%	-8%	-6%
CCCCCCCCCCCCCCCC(O)C[N+](C)(C)CCO (stereo not drawn)	35µM*	-14%	/	-14%
Cc1cccnc1-c1cccc2c1OC(CNC(=O)C(=O)c1ccccc1)C2 (stereo not drawn)	/	/	/	-10%
O=C(/C=C/c1ccccc1)c1ccc(NC2=NCCCS2)cc1	/	-11%	-12%	-47%
O=C(CCCc1ccccc1)c1ccc2c(c1)OCCO2	-2%	-3%	7%	7.9µM*
SMILES	RE007 growth inh	TbPYK inhibitor	Sm TGR block	FMDV inh
CC1=C(/C=C/C(C)=C/C=C/C(C)=C\CO)C(C)(C)CCC1	/	/	/	-14%
COc1ccc(C2C3=C(CCCC3=O)Nc3ccc4ncccc4c32)cc1OC (stereo not drawn)	8%	-1%	20µM*	43%
C[C@]12CCC(=O)C=C1CC[C@H]1C2CC[C@@]2(C)[C@@H]1CC[C@]2(C)O (stereo partly drawn)	/	-5%	/	/
Cc1cc(=O)n(Cc2ccc(Br)cc2F)c2c1c(C)nn2-c1ccccc1	/	0%	13%	2%
CCOC(=O)c1c(SCCN2CCCC2)n(-c2ccccc2)c(=S)n(-c2ccccc2)c1=O	7%	0%	/	20µM*
CCOC(=O)c1[nH]c(C)c(CCC(=O)Nc2ccc(C)cc2Cl)c1C	/	2%	2%	-19%
O=C(Nc1ccc2c(c1)OCO2)c1ccc(Br)c(S(=O)(=O)N2CCCC2)c1	-12%	-3%	-34%	?

Screens from PubChem.
